Among the data in PubChem BioAssay (NCI) are growth inhibition values, retold here.

Assay [1] is described as follows: NCI Yeast Anticancer Drug Screen. Data for the rad50 strain (AID 155).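 Further: 0% = growth of vehicle-only cultures of the same strain.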 The conditions noted are these: S. cerevisiae rad50 strain growth inhibition; at 50.0 µM; stronger effect = higher value. An outline of the steps:
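A DNA repair-deficient yeast mutant serves as the test organism; compound-induced growth inhibition is calculated against vehicle-treated cells.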

A short description of assay [2]: NCI Yeast Anticancer Drug Screen. Data for the mec2-1 strain (AID 157). To be noted: S. cerevisiae mec2-1 strain, at 50.0 µM, stronger effect = higher value. An outline of the steps:
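Each compound was tested on mec2-1 yeast, a strain altered in DNA damage repair or cell cycle control. Growth inhibition is reported relative to vehicle.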

A short description of assay [3]: NCI Yeast Anticancer Drug Screen. Data for the sgs1 mgt1 strain (AID 161).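 Further: 0% = growth of cultures given vehicle only.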 The conditions noted are these: S. cerevisiae sgs1 mgt1 strain, at 50.0 µM, stronger effect = higher value. An outline of the steps: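 Genetically altered yeast, compound exposure, growth inhibition relative to vehicle.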
Assay [4] in a line: NCI Yeast Anticancer Drug Screen. Data for the cln2 rad14 strain (AID 165).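 Further: 0% = growth equal to vehicle treated cultures.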 To be noted: S. cerevisiae cln2 rad14 strain, at 50.0 µM, stronger effect = higher value. An outline of the steps: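 Test compounds were added to cln2 rad14 yeast cultures; inhibition of growth was then determined by comparison with vehicle treatment.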
Assay [5] in a line: NCI Yeast Anticancer Drug Screen. Data for the bub3 strain (AID 167). The conditions noted are these: S. cerevisiae bub3 mutant strain, at 50.0 µM, stronger effect = higher value. An outline of the steps: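 Inhibition values come from growth of compound-treated mutant yeast normalised to vehicle-treated controls.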
Assay [6] can be described thus: NCI Yeast Anticancer Drug Screen. Data for the mlh1 rad18 strain (AID 175). To be noted: S. cerevisiae mlh1 rad18 strain growth inhibition; at 50.0 µM; stronger effect = higher value. An outline of the steps: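 Inhibition values reflect reduced growth of mutant yeast versus vehicle-treated controls following compound exposure; the mutations affect DNA damage repair.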

The panel holds about 79,000 compounds, 15% with a hit somewhere; the sample as a whole holds those more often. Unmarked numbers belong to inactive results. The source made the active and inactive calls. No stated cut-off is given here; in the data, active means growth inhibition above about 70%; inactive means the rest.

Turning to `COc1ccc(-c2c3ccccc3c(-c3ccc(OCCCCCBr)cc3)c3ccccc23)cc1`, the growth inhibition in assay [1] was -10.4%; in assay [2], -10.7%; in assay [3], -10.6%; in assay [4], -30.1%; in assay [5] it was -22.5%; in assay [6] it was 1.4%.

On to `COC(CN1C=C(Sc2ccccc2)CC1)OC`, for which the growth inhibition is 49.2% in assay [1]; 24.2% in assay [2]; 32.3% in assay [3]; 13% in assay [4]; 27.5% in assay [5]; 56.2% in assay [6].

`O=c1oc(=O)c2ccccc2c2ccccc12`: the growth inhibition is -22.9% in assay [1]; 6.85% in assay [2]; -0.9% in assay [3]; -32.1% in assay [4]; -3.75% in assay [5]; -5.6% in assay [6].

For the molecule `COc1c2occc2c(CC(O)C(C)(C)O)c2ccc(=O)oc12` (stereo not given), the growth inhibition was 13.4% in assay [1]; -20.7% in assay [2]; 14.8% in assay [3]; -6.75% in assay [4]; -3.75% in assay [5]; -13.2% in assay [6].

As for `CCCn1c(C)nc2c(N)cc(C)cc21`, the growth inhibition in assay [1] was -5.9%; in assay [2], -2.9%; in assay [3], -6.05%; in assay [4] it was -44.5%; in assay [5], -1.5%; in assay [6] it was -0.8%.

With `C=C1CCCCCCCCCCC1S(=O)c1ccccc1` (stereo not given), the growth inhibition is 14.5% in assay [1]; 14.3% in assay [2]; 4.15% in assay [3]; -6.6% in assay [4]; -5.4% in assay [5]; 31.5% in assay [6].

For the molecule `OCCCCN1CCCCC1`, the growth inhibition in assay [1] is -1%; in assay [2] it was -1.95%; in assay [3], -13.2%; in assay [4], 2.5%; in assay [5] it was -0.85%; in assay [6], -5.05%.

In the case of `O=S1(=O)C(Cl)c2ccccc2-c2ccccc2C1Cl` (stereo not given), the growth inhibition in assay [1] was -1.35%; in assay [2], -6.65%; in assay [3], -10.4%; in assay [4], 8.3%; in assay [5], 5%; in assay [6], -9.65%.

Turning to `C/C(CC(O)(C(F)(F)F)C(F)(F)F)=N\N`, the growth inhibition was -31.9% in assay [1]; -49.8% in assay [2]; -20.4% in assay [3]; -7.6% in assay [4]; -4.5% in assay [5]; -23.4% in assay [6].

As to `COc1ccc(N=Cc2ccc([N+](=O)[O-])cc2)cc1`, the growth inhibition is 27.9% in assay [1]; 0.75% in assay [2]; 15.2% in assay [3]; -22.4% in assay [4]; 9.9% in assay [5]; 36.1% in assay [6].

On to `CC(=O)Nc1ccc(S(=O)(=O)/C(=C\c2ccc(Cl)o2)c2ccc([N+](=O)[O-])o2)cc1`, for which the growth inhibition is 90.1% (active) in assay [1]; 56.8% in assay [2]; 92.9% (active) in assay [3]; 57.5% in assay [4]; 61.4% in assay [5]; 92.7% (active) in assay [6].

For the molecule `COc1ccc(Cl)cc1NC(=O)Nc1ccc(F)c([N+](=O)[O-])c1`, the growth inhibition is 10% in assay [1]; 38% in assay [2]; 29.2% in assay [3]; -9.8% in assay [4]; 33.5% in assay [5]; 23.8% in assay [6].

For the molecule `O=C(OCCCl)OCCCl`, the growth inhibition in assay [1] was 41.5%; in assay [2], 18.9%; in assay [3], 22.4%; in assay [4] it was -21.9%; in assay [5] it was -5.3%; in assay [6] it was 25%.

Regarding `Cc1cc(S(=O)(=O)Nc2n[nH]c(N)n2)c(SCC(=O)O)cc1Cl`, the growth inhibition in assay [1] was -2.5%; in assay [2], -0.3%; in assay [3], -27.6%; in assay [4], 8.55%; in assay [5], 1.85%; in assay [6] it was 18.9%.

As to `CC(=O)OCC#Cc1ccccc1`, the growth inhibition was -10.9% in assay [1]; -14.1% in assay [2]; -0.2% in assay [3]; -17.6% in assay [4]; 19.4% in assay [5]; -1.2% in assay [6].

For the molecule `Cc1ccc(OCc2cccc(Cl)c2)cc1`, the growth inhibition in assay [1] is 17.8%; in assay [2], -10.4%; in assay [3] it was 2.5%; in assay [4], -2.9%; in assay [5], -42.1%; in assay [6], -11.3%.

On to `COC(=O)CCc1ccc(NC(=O)OC)cc1`, for which the growth inhibition is -1.4% in assay [1]; 20.3% in assay [2]; 10.9% in assay [3]; 11.2% in assay [4]; 14.8% in assay [5]; -4.7% in assay [6].

For the molecule `Nc1nc(-c2cc(C(c3ccccc3)c3ccccc3)nc(N)n2)cc(C(c2ccccc2)c2ccccc2)n1`, the growth inhibition in assay [1] is -6.45%; in assay [2], 13.8%; in assay [3], -24.6%; in assay [4], 3.45%; in assay [5] it was -2.3%; in assay [6], 9.95%.

`CC(=O)c1c(-c2nc(=S)[nH]c(C)c2C(C)=O)nc(=S)[nH]c1C`: the growth inhibition in assay [1] is 15.1%; in assay [2] it was 9.95%; in assay [3], 6.3%; in assay [4] it was 0.45%; in assay [5], -1.45%; in assay [6] it was 16.8%.

Regarding `Cc1cc(C(C)(C)C)cc(C)c1[N+](=O)[O-]`, the growth inhibition is 18.7% in assay [1]; -7.55% in assay [2]; -17.9% in assay [3]; 8.2% in assay [4]; -7.1% in assay [5]; 7.25% in assay [6].
